TEAD-YAP block: TEAD-YAP interaction inhibition; HEK-TIYL cells, TEAD-Gal4/YAP UAS-luciferase luminescence; inhibition, % at 9.12 µM; 640,000 tested, 1.4% active; in the data active = inhibition above about 32%;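 also: 0% = median of test compound wells and 100% = reference inhibitor wells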
MITF primary: blocks human microphthalmia-associated transcription factor | O75030 | AlphaScreen MITF homodimerization, bead proximity signal | inhibition, % at 2.6 µM | 650,000 tested, 0.91% active; in the data active = inhibition above about 50%;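 also: 0% = vehicle wells with protein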
Target sequence (O75030 whole entry, looked up): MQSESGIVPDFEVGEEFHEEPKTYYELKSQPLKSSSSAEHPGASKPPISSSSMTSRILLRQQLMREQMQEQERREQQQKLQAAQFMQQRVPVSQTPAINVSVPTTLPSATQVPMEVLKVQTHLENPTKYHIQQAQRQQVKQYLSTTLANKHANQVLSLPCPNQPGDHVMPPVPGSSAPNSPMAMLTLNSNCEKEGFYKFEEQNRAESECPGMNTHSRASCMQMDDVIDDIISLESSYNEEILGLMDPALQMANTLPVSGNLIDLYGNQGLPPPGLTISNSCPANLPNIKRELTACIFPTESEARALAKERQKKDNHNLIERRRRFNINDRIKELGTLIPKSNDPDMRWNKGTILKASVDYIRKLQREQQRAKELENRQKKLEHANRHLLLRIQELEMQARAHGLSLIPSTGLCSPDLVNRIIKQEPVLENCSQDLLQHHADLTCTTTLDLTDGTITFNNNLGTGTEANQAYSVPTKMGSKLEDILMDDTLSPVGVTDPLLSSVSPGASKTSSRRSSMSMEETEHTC
GPR151 activ: activators of human GPR151; Q8TDV0; PathHunter beta-arrestin GPR151 cells, luminescence; activation, % at 11.2 µM; 650,000 tested, 1% active; AID 1508602; in the data active = activation above about 4.9%;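 also: 0% = median of compound wells and 100% = cells with positive control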
FBW7 act: activators of human E3 ligase FBW7; Q969H0; AlphaScreen FBW7–phospho-cyclin E peptide binding, activator screen; normalized activity (activation), % at 26.1 µM; 650,000 tested, 0.13% active; AID 1259310; in the data active = normalized activity above about 1.9%;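 also: purified mutant Fbw7 with reduced substrate affinity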
Numbers without * were called inactive. In the library only some 3.4% were active in any assay of this set; here they are far more common.

SMILES	TEAD-YAP block	MITF primary	GPR151 activ	FBW7 act
COc1cccc(CNC(=O)Nc2ccc(-c3cn[nH]c3)cc2N(C)CCN(C)C)c1	-2	29	1	1
Cc1c(C(=O)NCc2cccnc2)sc2ncnc(N3CCN(c4ccccn4)CC3)c12	35*	5	0	0
CN(C)c1ccc(/C=N/N2C(=O)C3C4C=CC(C5CC45)C3C2=O)cc1 (configuration not stated)	-9	9	1	0
CN(C)c1ccc(-c2nc3ccc(N)cc3[nH]2)cc1	78*	21	-9	0
COc1ccc(CC(=O)Nc2cc3cc(-c4cnn(C)c4)ccc3cn2)cc1	72*	6	-1	0
COc1ccc(C2CC(=O)N(CC(=O)Nc3ccccc3)c3ccccc3S2)cc1 (configuration not stated)	1	10	2	0
Cc1[nH]c(-c2ccc(F)cc2)cc1C(=O)N1CCCC1	-6	2	5	0
O=C(/C=C/c1ccco1)Nc1ccccn1	51*	1	-7	-2
OC[C@H]1O[C@@H](n2cnc3c(NCc4ccco4)ncnc32)[C@H](O)[C@@H]1O	74*	0	1	0
O=C(OCCNC1=C(n2nnc3ccccc32)C(=O)c2ccccc2C1=O)c1ccccc1	-6	7	0	-1
COc1cccc(CN(CCCN(C)C)C(=O)Nc2ccc(-c3cn[nH]c3)cc2)c1	1	62*	-1	0
Cc1cc(-c2ccccc2)c(C#N)c(SCC(=O)Nc2nccs2)n1	1	13	0	1
CCCN(CC1CC1)S(=O)(=O)c1ccc(-n2cnnn2)c(C)c1	-3	5	0	0
N#CC1=C(N)Oc2cc(N)ccc2C1c1cccc(Cl)c1 (configuration not stated)	1	6	-1	0
Cc1nc2scc(C)n2c1C(=O)NC1CCC1	7	18	-1	1.9*
COc1cccc(C2N(c3ccccc3)N=C(C(C)=O)N2c2ccc(C)c(C)c2)c1OCc1ccccc1 (configuration not stated)	54*	-23	1	0
CCN(CC)S(=O)(=O)c1cccc(C(=O)Nc2ccc(O)cc2)c1	48*	5	-2	0
CCc1cccc(Nc2c(-c3ccc(OC)cc3)c(=O)c2=O)c1	-8	6	1	1
CC(c1ccon1)N(C)C(=O)CC1(c2ccccc2Cl)CC(=O)N(CCN(C)C)C1=O (configuration not stated)	-9	-4	0	0
CCOC(=O)c1ccc(N2N=C(C(F)(F)F)/C(=C/C=C/c3ccco3)C2=O)cc1	3	64*	0	0
CCCn1c(C)cn2c3c(=O)n(CCC(=O)OCC)c(=O)n(C)c3nc12	-2	-6	-1	0
NC(=O)[C@H](Cc1ccccc1)NC1CCN(c2ccc(NC(=O)C3CCCC3)cc2)CC1	-4	-1	0	1
Nc1nnnn1/N=C/C=C/c1cccc([N+](=O)[O-])c1	1	23	1	1
Cc1ccc(S(=O)(=O)Nc2ccccc2/C=N\n2cnnc2)cc1	48*	2	0	0
Oc1ccccc1-c1nc2cnccn2c1NCc1ccc2c(c1)OCO2	57*	-1	0	0
SMILES	TEAD-YAP block	MITF primary	GPR151 activ	FBW7 act
CS(=O)(=O)Nc1cccc(-c2ccnc(Nc3cccc(S(N)(=O)=O)c3)n2)c1	91*	7	4	0
CCc1nc2ccccc2n1CC(O)COc1ccc([N+](=O)[O-])cc1 (configuration not stated)	3	16	0	0
C/C(=N\NC(=O)COc1ccccc1-c1ccccc1)c1ccc(O)cc1O	59*	-31	2	0
CCC/C(C)=C/Cc1c(O)c2c(c(C)c1OC)COC2=O	66*	18	0	0
CCOC(=O)C1=C(C)NC(=O)NC1c1cccc(I)c1 (configuration not stated)	-10	-10	0	0
COC(=O)CSc1nc(-c2ccco2)cc(C(F)(F)F)c1C#N	11	0	-1	2.0*
COc1cc(C(=O)Nc2sc3c(c2C#N)CCC3)cc(OC)c1OC	41*	4	0	0
COC(=O)c1sc2nc(N)c(C#N)c(-c3ccc(Cl)cc3)c2c1N	3	5	0	0
COc1ccccc1NC(=O)COc1ccc(C)cc1	-14	11	0	0
COC(=O)[C@H](Cc1ccccc1)NC(=O)c1ncccc1Oc1nc(OC)cc(OC)n1	0	16	1	0
O=C(c1nc2sccn2c1CNCCc1ccncc1)N1CCCCCCC1	3	-13	0	0
O=C(NCC1COc2ccccc2O1)c1cnc(N2CCN(c3ccccn3)CC2)c2ccccc12 (configuration not stated)	41*	-6	0	0
O=C(NC1CCN(Cc2ccccc2)CC1)c1ccc2cncc(-c3ccccc3)c2n1	65*	16	1	0
CNC(=O)/C(C#N)=C/c1cc(C)n(-c2ccc(F)cc2)c1C	71*	10	0	-1
O=c1[nH]c(N2CCOCC2)nc2c1CCN(Cc1ccccc1F)C2	-3	-2	-1	0
CCCCN(CC)S(=O)(=O)c1ccccc1	0	-27	-1	0
CCNc1nc(NCC)n2c(SCC(=O)Nc3ccc(OCC)cc3[N+](=O)[O-])nnc2n1	3	-7	0	0
Cc1onc(C(=O)N2CCN(c3ccc(F)cc3)CC2)c1-c1ccccc1Cl	-17	-8	-1	0
CC(=O)NC1=NN(C(C)=O)C(C)(c2ccc(OC(C)=O)cc2)S1 (configuration not stated)	66*	9	1	0
O=C(Nc1nc(-c2ccccc2)c(C(=O)c2ccccc2)s1)c1cccc(Br)c1	-2	6	-1	0
CN1CCN(c2cc(-c3ccncc3)nc(-c3cccnc3)n2)CC1	61*	0	3	0
O=C(CSc1nnnn1-c1cccc(F)c1)c1ccc2c(c1)OCCO2	78*	-9	1	0
O=C(c1ccc(Oc2ccccc2)cc1)c1coc2ccc(O)cc12	55*	-4	-4	0
COc1ccc(-c2c[n+](CC(=O)c3ccc(Cl)cc3)c3n2CCCCC3)cc1	14	11	1	0
CC(C)(C)C(C)(O)C#Cc1ccccc1 (configuration not stated)	83*	0	-8	0
SMILES	TEAD-YAP block	MITF primary	GPR151 activ	FBW7 act
c1ccc(-n2cnc3c(NCc4nc5ccccc5[nH]4)nc(Nc4ccncn4)nc32)cc1	35*	8	-1	0
Cc1nc2sccn2c1-c1csc(Nc2ccc(N)cc2)n1	0	18	-1	0
CCCc1nnc(SCc2ccc(Cl)cc2)n1N	-1	-4	1	0
CC1CCc2c(sc(NC(=O)c3ccccc3)c2C(=O)O)C1 (configuration not stated)	70*	16	-4	0
Fc1ccc(-n2ncc3c(Oc4ccc(Cl)cc4)ncnc32)cc1	42*	8	0	0
COCCOC(=O)C1=C(C)NC(C)=C(C#N)C1c1ccccc1OC(F)F (configuration not stated)	9	-1	-1	0
COc1ccc(/C=N\Nc2ncccc2[N+](=O)[O-])c(OC)c1	41*	2	-7	0
O=C(/C=C/c1ccccc1)N1CCc2ccccc21	66*	6	-6	0
CCN(c1ccccc1)c1ncnc(N)c1[N+](=O)[O-]	52*	-5	2	0
Cc1cc(C(=O)NCCc2ccc(S(N)(=O)=O)cc2)cs1	-6	-5	1	0
CCOC(=O)C1=C(CN(C)C2CCCCC2)NC(=O)NC1c1ccc(Cl)cc1 (configuration not stated)	5	16	0	0
COc1ccc(OC)c(NC(=O)c2ccc(C)cc2Cl)c1	-19	2	-1	0
